Measured values as given in PubChem BioAssay (NCATS).
Where “and” joins values, the source holds several entries; their conditions need not be identical. Equal entries are not always repeated. Results filed as inconclusive are left out. Calls of active or inactive are those of the source. Unless noted, calls come from the whole dose curve; as a rule, active = well fitted curve in the direction sought with a large enough effect; inconclusive = small, poorly fitted or top-dose-only effect, or another doubt; inactive = no such curve, though single readings can be large; an effect the other way counts as inactive or inconclusive.

Columns and labels:
[1] = molecular target: Guanidinoacetate N-methyltransferase (Homo sapiens) (UniProt Q14353); assay: Confirmatory Screen for Target Class Profiling of Small Molecule Inhibitors of Methyltransferases (AID 1745852; calls by dose curve; note: potency is the fitted concentration of half-maximal effect); settings: MTase-Glo luminescence, SAH detection, recombinant enzyme
[2] = molecular target: Nicotinamide N-methyltransferase (Homo sapiens) (UniProt P40261); assay: as above; settings: MTase-Glo luminescence, SAH detection, recombinant enzyme; measured here: NNMT max response; stronger effect = lower value
[3] = molecular target: Phenylethanolamine N-methyltransferase (Homo sapiens) (UniProt P11086); assay: as above; settings: MTase-Glo luminescence, SAH detection, recombinant enzyme; measured here: PNMT max response; stronger effect = lower value
[4] = molecular target: Glutathione peroxidase 1 (Homo sapiens) (UniProt P07203); assay: Primary qHTS Assay for Inhibitors of Recombinant Selenoprotein Glutathione Peroxidase 1 (GPX1) (AID 1845191); note: nearly all actives have a fitted effect of over 65% in size
In short: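 GR-coupled readout: NADPH consumption tracked by fluorescence, ex 340/em 450 nm, at t=0 and after 15 min at RT. Final mix 10 nM GPX1, 1 mM GSH, 0.5 mM CHP, 0.5 mM NADPH, 100 nM GR, 0.01% BSA, following 30 min enzyme–compound preincubation.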

[5] = molecular target: Phospholipid hydroperoxide glutathione peroxidase GPX4 (Homo sapiens) (UniProt P36969); assay: Primary qHTS Assay for Inhibitors of Recombinant Selenoprotein Glutathione Peroxidase 4 (GPX4) (AID 1845192); note: nearly all actives have a fitted effect of over 65% in size
In short: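 Steps: GPX4 plus compound, 30 min RT; add GR/GSH/NADPH master mix; start with cumene hydroperoxide; read 340/450 nm fluorescence at 0 and 15 min. Finals were 200 nM GPX4, 1 mM GSH, 0.5 mM CHP, 0.5 mM NADPH, 100 nM GR.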

[6] = molecular target: Luciferin 4-monooxygenase (Photinus pyralis) (UniProt P08659); assay: Primary firefly luciferase (FLuc) qHTS assay for identification of artifact compounds. (AID 1845220); note: nearly all actives have a fitted effect of over 60% in size
In short: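 Titrated compounds were incubated 15 min at RT, protected from light, with luciferin and ATP at 10 uM; reaction started with 10 nM FLuc, luminescence imaged at 5 min, and concentration-response fitted by Hill equation.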

[7] = Primary fluorescence-based thiol-reactive (MSTI) qHTS assay for identification of artifact compounds. (AID 1845221); note: nearly all actives have a fitted effect of over 65% in size; note: potency is the fitted concentration of half-maximal effect
In short: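 First, 4 uM MSTI in 2% DMSO/PBS pH 7.4 was dispensed; next, compounds were added; then plates sat 1 h at room temperature without light. Finally, emission at 598 nm was recorded.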

[8] = system: Nanoluciferase (engineered Oplophorus gracilirostris luciferase); assay: Primary Nanoluciferase (NLuc) qHTS assay for identification of artifact compounds. (AID 1845222); note: potency is the fitted concentration of half-maximal effect
In short: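 qHTS format, against NLuc in S16 cell-conditioned medium. Nano-Glo substrate 1:100 was added after 15 min at room temperature. Luminescence was taken after a further 5 min.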

[9] = Primary redox qHTS assay for identification of artifact compounds. (AID 1845223); note: potency is the fitted concentration of half-maximal effect
In short: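 Redox-cycling detection via DTT (250 uM final) oxidation coupled to Amplex Red (25 uM)/HRP (250 mU/mL) in HBSS. 15 min preincubation plus 30 min after DTT, room temperature. Ex/Em 525/598 nm; 4-parameter Hill fit against DMSO and 10 uM DA3003.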

[10] = Quantitative High-Throughput drug screen in 47 multiple myeloma cell lines against the NCATS MIPE library collection: FR4_PLB cell viability assay (AID 1918924; note: potency is the fitted concentration of half-maximal effect; nearly all actives have a fitted effect of over 35% in size)
In short: (§1)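 Steps: seed 500 cells per well; pin-transfer MIPE 4.0 library; incubate 48 h at 37C, 5% CO2, humidified; add CellTiter-Glo, 5 min room temperature; read luminescence.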

[11] = Quantitative High-Throughput drug screen in 47 multiple myeloma cell lines against the NCATS MIPE library collection: Delta47_JCRB cell viability assay (AID 1918925; note: nearly all actives have a fitted effect of over 45% in size; note: potency is the fitted concentration of half-maximal effect)
In short: (§2)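 Luminescent ATP measurement with CellTiter-Glo gives viability, scaled between DMSO-only wells (100%) and media-only wells (0%). Cells, 500 per well, faced library compounds for 48 hours at 37C.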

[12] = Quantitative High-Throughput drug screen in 47 multiple myeloma cell lines against the NCATS MIPE library collection: EJM_DSMZ cell viability assay (AID 1918926; note: nearly all actives have a fitted effect of over 30% in size; note: potency is the fitted concentration of half-maximal effect)
In short: as §2

[13] = Quantitative High-Throughput drug screen in 47 multiple myeloma cell lines against the NCATS MIPE library collection: ARP1_JJKsccF8 cell viability assay (AID 1918928; note: nearly all actives have a fitted effect of over 40% in size; note: potency is the fitted concentration of half-maximal effect)
In short: (§3)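 500 cells/well; MIPE 4.0 library pinned in; 48 h, 37 °C, 5% CO2; CellTiter-Glo ATP luminescence. Controls: DMSO = 100% viability, medium only = 0%.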

[14] = Quantitative High-Throughput drug screen in 47 multiple myeloma cell lines against the NCATS MIPE library collection: AMO1_DSMZ cell viability assay (AID 1918927; note: potency is the fitted concentration of half-maximal effect; nearly all actives have a fitted effect of over 30% in size)
In short: as §2

[15] = Quantitative High-Throughput drug screen in 47 multiple myeloma cell lines against the NCATS MIPE library collection: ARD_JJKsccE7 cell viability assay (AID 1918929; note: potency is the fitted concentration of half-maximal effect)
In short: as §2

[16] = Quantitative High-Throughput drug screen in 47 multiple myeloma cell lines against the NCATS MIPE library collection: Karpas620_DSMZ cell viability assay (AID 1918959); note: nearly all actives have a fitted effect of over 30% in size; note: potency is the fitted concentration of half-maximal effect
In short: as §1

[17] = Quantitative High-Throughput drug screen in 47 multiple myeloma cell lines against the NCATS MIPE library collection: KMM1_JCRB cell viability assay (AID 1918960); note: nearly all actives have a fitted effect of over 30% in size; note: potency is the fitted concentration of half-maximal effect
In short: as §3

[18] = NCATS anti-infectives library activity on HEK293 viability as a counter-qHTS vs the C. elegans viability qHTS (AID 1745854)
In short: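 CellTiter-Glo luminescence, read on a CCD imager, scored viability of HEK293 cells after 24 hr compound exposure at 37C. Library tested in several concentrations, 1:5 steps, up to 41.7 uM; digitonin served as control.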

[19] = activity change, negative = inhibition: at 57.3 µM (top of the series) unless noted

Sequence of Nicotinamide N-methyltransferase (Homo sapiens) (P40261 whole entry, looked up): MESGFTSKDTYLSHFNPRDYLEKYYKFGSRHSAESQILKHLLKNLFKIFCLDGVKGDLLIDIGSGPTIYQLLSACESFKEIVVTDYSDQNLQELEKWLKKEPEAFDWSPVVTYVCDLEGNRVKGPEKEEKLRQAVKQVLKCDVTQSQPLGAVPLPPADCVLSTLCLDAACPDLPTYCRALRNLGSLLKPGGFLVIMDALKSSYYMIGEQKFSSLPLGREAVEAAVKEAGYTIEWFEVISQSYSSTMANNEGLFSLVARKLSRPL
Sequence of Glutathione peroxidase 1 (Homo sapiens) (P07203 whole entry, looked up): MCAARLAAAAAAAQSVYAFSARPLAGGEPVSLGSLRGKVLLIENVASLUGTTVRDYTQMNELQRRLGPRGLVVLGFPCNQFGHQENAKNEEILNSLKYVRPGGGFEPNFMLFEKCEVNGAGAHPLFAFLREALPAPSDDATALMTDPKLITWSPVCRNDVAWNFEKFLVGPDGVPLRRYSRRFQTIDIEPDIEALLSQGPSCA
Sequence of Phenylethanolamine N-methyltransferase (Homo sapiens) (P11086 whole entry, looked up): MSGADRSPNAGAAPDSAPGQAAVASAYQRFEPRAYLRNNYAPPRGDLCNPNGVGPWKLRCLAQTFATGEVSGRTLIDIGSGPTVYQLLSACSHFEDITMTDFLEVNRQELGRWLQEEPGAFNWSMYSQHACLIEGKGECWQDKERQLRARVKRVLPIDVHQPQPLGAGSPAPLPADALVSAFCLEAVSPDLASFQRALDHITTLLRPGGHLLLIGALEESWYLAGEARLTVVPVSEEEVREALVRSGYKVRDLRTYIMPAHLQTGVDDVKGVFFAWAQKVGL
Sequence of Phospholipid hydroperoxide glutathione peroxidase GPX4 (Homo sapiens) (P36969 whole entry, looked up): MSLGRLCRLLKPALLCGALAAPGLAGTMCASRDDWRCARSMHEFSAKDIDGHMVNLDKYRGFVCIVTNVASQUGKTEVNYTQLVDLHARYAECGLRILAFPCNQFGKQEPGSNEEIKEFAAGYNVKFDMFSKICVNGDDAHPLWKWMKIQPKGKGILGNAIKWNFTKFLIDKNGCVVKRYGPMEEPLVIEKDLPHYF

Nc1nc(NCCNc2ncc(-n3ccnc3)c(-c3ccc(Cl)cc3Cl)n2)ccc1[N+](=O)[O-]
active: Potency [8] 0.536 µM | Potency [10] 13.2 µM | Potency [11] 1.48 µM | Potency [12] 16.6 µM | Potency [13] 11.8 µM
0%: activity change, negative = inhibition [1, 19]
-47.1%: activity [2]
inactive: Potency [4] | Potency [5] | Potency [6] | Potency [7] | Potency [9]
-4.53%: activity [3]

C[C@@H](Oc1cc(-c2cnn(C3CCNCC3)c2)cnc1N)c1c(Cl)ccc(F)c1Cl
inactive: Potency [4] | Potency [5] | Potency [6] | Potency [7] | Potency [8] | Potency [9]
-57.8% and -68.4%: activity [2]
active: Potency [1, 19] 27.1 µM | Potency [10] 18.7 µM | Potency [11] 2.09 µM | Potency [12] 18.7 µM | Potency [14] 18.7 µM | Potency [13] 8.33 µM | Potency [15] 11.8 µM | Potency [16] 14.8 µM | Potency [17] 13.2 µM
-33.1% and -60.2%: activity [3]

CC1(C)CC(=O)c2c(C(F)(F)F)nn(-c3ccc(C(N)=O)c(NC4CCC(OC(=O)CN)CC4)c3)c2C1 (centres undefined)
inactive: Potency [4] | Potency [5] | Potency [6] | Potency [7] | Potency [8] | Potency [9]
-0.772%: activity [3]
active: Potency [11] 0.166 µM | Potency [14] 0.148 µM | Potency [13] 0.235 µM | Potency [15] 0.0935 µM | Potency [17] 0.132 µM
-47.8%: activity [2]
0%: activity change, negative = inhibition [1, 19]

COc1cc2c(NC3CCN(C(C)C)CC3)nc(C3CCCCC3)nc2cc1OCCCN1CCCC1
inactive: Potency [4] | Potency [5] | Potency [6] | Potency [8] | Potency [9]
-39.8%: activity [2]
active: Potency [10] 7.43 µM | Potency [11] 4.69 µM | Potency [12] 10.5 µM | Potency [13] 7.43 µM | Potency [16] 8.33 µM | Potency [17] 23.5 µM
-6.26%: activity change, negative = inhibition [1, 19]
-4.49%: activity [3]

Cc1c(CN2CCN(S(C)(=O)=O)CC2)sc2c(N3CCOCC3)nc(-c3cnc(N)nc3)nc12
inactive: Potency [4] | Potency [5] | Potency [6] | Potency [7] | Potency [8] | Potency [9]
-17.8%: activity [2]
active: Potency [10] 0.105 µM | Potency [11] 0.0105 µM | Potency [12] 0.105 µM | Potency [14] 0.0935 µM | Potency [13] 0.0083 µM | Potency [16] 0.0662 µM
-14.7%: activity [3]
-5.48%: activity change, negative = inhibition [1, 19]

Cc1coc2c1C(=O)C(=O)c1c-2ccc2c1CCCC2(C)C
active: Potency [1, 19] 24.1 µM | Potency [7] 1.34 µM | Potency [9] 9.47 µM | Potency [10] 20.9 µM | Potency [11] 8.33 µM | Potency [14] 0.0209 µM | Potency [13] 16.6 µM
-48.9%: activity [2]
-37.9%: activity [3]
inactive: Potency [18] | Potency [4] | Potency [8] | Potency [16]

Nc1ccccc1NC(=O)c1ccc(CNc2nccc(-c3cccnc3)n2)cc1
-7.44%: activity [3]
active: Potency [10] 0.935 µM | Potency [11] 0.166 µM | Potency [12] 3.32 µM | Potency [14] 0.59 µM | Potency [13] 0.662 µM | Potency [15] 0.935 µM | Potency [17] 1.05 µM
-1.06%: activity change, negative = inhibition [1, 19]
inactive: Potency [18] | Potency [4] | Potency [5] | Potency [6] | Potency [8] | Potency [9]
-33.2%: activity [2]

O=C(O)C1(Cc2cccc(Nc3nccs3)n2)CCC(Oc2cccc(Cl)c2F)CC1 (centres undefined)
active: Potency [1, 19] 42.9 µM | Potency [10] 0.418 µM | Potency [11] 0.166 µM | Potency [14] 0.235 µM | Potency [13] 0.59 µM | Potency [16] 0.0743 µM
-34.5%: activity [2]
inactive: Potency [4] | Potency [5] | Potency [6] | Potency [7] | Potency [9] | Potency [12]
-68.7%: activity [3]

CCn1cc(-c2ccnc3[nH]c(-c4cccc(CN(C)C)c4)cc23)c(-c2ccc(NC(=O)N(C)C)cc2)n1
-7.11% and -33%: activity [2]
-1.45%: activity change, negative = inhibition ([1]; at 57.3 µM (top of the series))
-1.24% and -20%: activity [3]
active: Potency [10] 20.9 µM | Potency [11] 3.32 µM | Potency [14] 5.26 µM | Potency [13] 5.9 µM | Potency [15] 8.33 µM | Potency [16] 20.9 µM | Potency [17] 3.32 µM
2.9%: activity change, negative = inhibition ([1]; at 29.8 µM (top of the series))
inactive: Potency [4] | Potency [5] | Potency [6] | Potency [7] | Potency [8] | Potency [9]

CNC(=O)CN1CCC(Oc2cc3c(Nc4cccc(Cl)c4F)ncnc3cc2OC)CC1
inactive: Potency [4] | Potency [5] | Potency [6] | Potency [7]
active: Potency [1, 19] 42.9 µM | Potency [10] 0.0264 µM | Potency [11] 0.0187 µM | Potency [13] 0.0372 µM | Potency [15] 0.001 µM | Potency [17] 0.0148 µM
-49.9%: activity [3]
-23.1%: activity [2]

C=CC(=O)Nc1cccc(Oc2nc(Nc3ccc(N4CCN(C)CC4)cc3)ncc2Cl)c1
inactive: Potency [4] | Potency [5] | Potency [6] | Potency [9]
-14.3%: activity [3]
active: Potency [1, 19] 27.1 µM | Potency [11] 1.87 µM | Potency [14] 5.26 µM | Potency [13] 13.2 µM | Potency [15] 16.6 µM | Potency [17] 9.35 µM
-51.9%: activity [2]

COc1ccc(-n2nc(C(N)=O)c3c2C(=O)N(c2ccc(N4CCCCC4=O)cc2)CC3)cc1
inactive: Potency [18] | Potency [4] | Potency [5] | Potency [6] | Potency [7] | Potency [8] | Potency [9] | Potency [11] | Potency [12] | Potency [13] | Potency [16] | Potency [17]
